# Source: PubChem BioAssay (Broad Institute)
# IDE exosite FP: exo-site inhibitors of human IDE, primary screen, biochemical, fluorescence anisotropy, probe displacement | AID 1259349, 2017 | z-score at 20 µM | Insulin-degrading enzyme (Homo sapiens), P14735 | 6.3% of 17,000 active | purified IDE, FL-6b probe fluorescence polarization; active compounds read low;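 active = z-score of -3 or lower, meaning strong loss of probe binding signal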;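 also: His-tagged human IDE residues 42-1019 made in E. coli with 30 nM FL-6b probe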
# Target sequence (P14735 42-1019 limits assumed): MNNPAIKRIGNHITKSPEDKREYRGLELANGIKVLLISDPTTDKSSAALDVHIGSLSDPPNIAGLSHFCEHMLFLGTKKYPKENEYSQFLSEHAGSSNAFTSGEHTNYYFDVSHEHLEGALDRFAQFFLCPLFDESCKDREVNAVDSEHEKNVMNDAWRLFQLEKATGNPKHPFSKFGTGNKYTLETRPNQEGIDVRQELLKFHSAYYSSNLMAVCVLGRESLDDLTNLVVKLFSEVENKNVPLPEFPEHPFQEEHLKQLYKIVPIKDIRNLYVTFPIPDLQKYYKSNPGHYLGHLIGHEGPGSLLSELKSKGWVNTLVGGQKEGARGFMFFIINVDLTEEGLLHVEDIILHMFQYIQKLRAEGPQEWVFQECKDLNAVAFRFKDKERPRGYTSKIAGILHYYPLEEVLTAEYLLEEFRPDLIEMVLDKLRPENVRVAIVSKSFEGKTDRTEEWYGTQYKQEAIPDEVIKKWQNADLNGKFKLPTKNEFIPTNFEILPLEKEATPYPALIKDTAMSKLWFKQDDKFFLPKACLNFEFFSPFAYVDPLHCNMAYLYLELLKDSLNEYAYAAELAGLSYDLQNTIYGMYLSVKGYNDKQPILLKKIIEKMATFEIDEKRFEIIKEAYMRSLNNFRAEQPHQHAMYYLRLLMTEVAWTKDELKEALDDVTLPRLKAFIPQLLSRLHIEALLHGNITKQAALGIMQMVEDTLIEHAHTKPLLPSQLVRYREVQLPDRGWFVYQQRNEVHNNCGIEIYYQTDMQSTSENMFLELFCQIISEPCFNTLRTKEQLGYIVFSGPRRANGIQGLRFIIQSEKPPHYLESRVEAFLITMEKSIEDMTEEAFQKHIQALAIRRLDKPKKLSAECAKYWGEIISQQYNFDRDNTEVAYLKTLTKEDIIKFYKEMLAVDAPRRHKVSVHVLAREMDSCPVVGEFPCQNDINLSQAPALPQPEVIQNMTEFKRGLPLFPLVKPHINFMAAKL
# A number is an active result; n = inactive. The sample as a whole holds a higher share of hits than the screen did.
SMILES,IDE exosite FP
CCC(=O)N1CC(=O)N2[C@H](CO)[C@@H](c3ccc(C#Cc4cccc(OC)c4)cc3)[C@@H]2C1,-5.16
CCC(=O)N1CC(=O)N2[C@H](C1)[C@@H](c1ccc(C#Cc3cccc(F)c3)cc1)[C@@H]2CO,n
N#Cc1cccc(-c2ccc(C3[C@H]4CNC[C@@H]3N4C(=O)Nc3ccc(Cl)cc3)cc2)c1 (some centres not stated),n
C/C=C/c1ccc([C@@H]2[C@H]3CN(Cc4ccc(F)cc4)CC(=O)N3[C@H]2CO)cc1,n
C[C@@H]1CCCCO[C@H](CN(C)S(C)(=O)=O)[C@@H](C)CN([C@@H](C)CO)C(=O)c2cc(NC(=O)NC3CCCCC3)ccc2O1,n
O=C(CC1CC1)N1CC(=O)N2[C@@H](CO)[C@@H](c3ccc(C#Cc4ccc(F)cc4)cc3)[C@@H]2C1,n
Cc1noc(C)c1NC(=O)N(C)C[C@H]1OCc2ccccc2-c2c(n(C)c3ccccc23)C(=O)N([C@@H](C)CO)C[C@@H]1C,n
Cc1ccccc1-c1ccc([C@H]2[C@@H](CO)N3C(=O)CN(C(=O)c4ccc(F)cc4)C[C@@H]23)cc1,n
CCCN(C)C[C@@H]1Oc2ncc(-c3cccc(OC)c3)cc2C(=O)N([C@H](C)CO)C[C@@H]1C,n
CC(=O)NC[C@H]1[C@H](c2ccc(-c3ccccc3F)cc2)[C@@H](CO)N1C(C)=O,n
COCC(=O)N1[C@H](C#N)[C@H](c2ccc(C3=CCCCC3)cc2)[C@@H]1CO,n
Cc1nn(C)cc1NC(=O)C[C@H]1CC[C@H]2[C@@H](COc3ccc(NC(=O)C4CCOCC4)cc3C(=O)N2C)O1,n
Cc1cccc(-c2ccc([C@H]3[C@@H](CO)N4CCCCN(C(=O)c5cccnc5)C[C@@H]34)cc2)c1,n
O=C1CN(S(=O)(=O)Cc2ccccc2)C[C@@H]2[C@H](c3ccc(C#Cc4cccc(F)c4)cc3)[C@@H](CO)N12,n
CO[C@H]1CN(C)C(=O)c2ccc(NC(C)=O)cc2OC[C@@H](C)N(C(=O)c2cnccn2)C[C@H]1C,n
O=C(C1CCCCC1)N1CC2(C1)[C@H](c1ccccc1)[C@H](CO)N2C(=O)c1cccnc1,n
CCCNC(=O)N1CC(=O)N2[C@@H](CO)[C@@H](c3ccc(C#Cc4ccc(F)cc4)cc3)[C@@H]2C1,n
CC(=O)N1CCCCN2[C@H](C1)[C@H](c1ccc(-c3cccc(C)c3)cc1)[C@@H]2CO,-5.3
COc1ccc2c3c(n(C)c2c1)[C@@H](CO)N(S(=O)(=O)c1ccc(C)cc1)CC31CN(C(=O)c2ccccn2)C1,n
COc1ccc(C#Cc2ccc([C@H]3[C@@H](CO)N4CCCCN(C(=O)Nc5ccccc5F)C[C@@H]34)cc2)cc1,n
O=C(C1CCCC1)N1CCCCN2[C@H](CO)[C@H](c3ccc(C4=CCCC4)cc3)[C@@H]2C1,n
Cc1cccc(-c2ccc([C@@H]3[C@@H](CO)N4C(=O)CN(C(=O)c5cnccn5)C[C@H]34)cc2)c1,-7.15
CS(=O)(=O)N1CCCCN2[C@H](C1)[C@@H](c1ccc(Br)cc1)[C@@H]2CO,n
CCS(=O)(=O)N1CC(=O)N2[C@@H](CO)[C@H](c3ccc(C#CCC(C)C)cc3)[C@@H]2C1,n
C/C=C/c1ccc(C2[C@H]3CNC[C@@H]2N3C(=O)NC(C)C)cc1 (some centres not stated),n
SMILES,IDE exosite FP
CO[C@H]1CC[C@@H]2CCOc3c(C#N)cccc3C(=O)N(C)C[C@H](c3ccccc3)CC(=O)N(C)C[C@@H]1O2,n
O=C(Nc1ccc2c(c1)[C@H]1C[C@@H](CC(=O)N3CCc4ccccc4C3)O[C@H](CO)[C@H]1O2)c1ccc2c(c1)OCO2,n
CCCC#Cc1ccc([C@@H]2[C@@H](CO)N3C(=O)CN(S(=O)(=O)c4ccccc4C)C[C@@H]23)cc1,n
CCCNC(=O)N1CCC2(CC1)CN(Cc1ccccn1)[C@@H](CO)c1c2c2ccc(OC)cc2n1C,n
O=C(NC1CCCC1)N1CCCCN2[C@H](CO)[C@@H](c3ccc(-c4cncnc4)cc3)[C@@H]2C1,n
COCC(=O)NC[C@@H]1[C@H](c2ccc(-c3ccccc3)cc2)[C@H](CO)N1C(C)=O,n
CCC(=O)N1[C@H](CO)[C@@H](c2ccc(/C=C/c3ccccc3)cc2)C12CN(S(C)(=O)=O)C2,-7.41
CCNC(=O)[C@H]1[C@H](CO)[C@H]2Cn3c(ccc(-c4ccncc4)c3=O)[C@H]2N1Cc1cc(F)ccc1F,n
C[C@@H]1CCn2nncc2COC[C@H]2CCCN2C1=O,n
COc1cccc(-c2ccc([C@H]3[C@@H](CO)N4CCCCN(CC5CC5)C[C@H]34)cc2)c1,-5.14
N#C[C@H]1[C@@H](c2ccc(C#Cc3ccccc3F)cc2)[C@@H](CO)N1C(=O)C1CCOCC1,-3.7
CN(C)C(=O)c1ccc(-c2ccc([C@H]3[C@H](C#N)N(S(C)(=O)=O)[C@H]3CO)cc2)cc1,n
C[C@H](O)C#Cc1ccc([C@@H]2[C@@H](CO)N3CCCCN(CC4CCOCC4)C[C@@H]23)cc1,n
Cc1ccccc1-c1ccc(C2[C@@H]3CN(S(=O)(=O)Cc4ccccc4)C[C@H]2N3)cc1 (some centres not stated),n
Cc1cccc(-c2ccc([C@H]3[C@@H](CO)N4C(=O)CN(C(=O)c5cnccn5)C[C@@H]34)cc2)c1,-9.3
CN(C)C(=O)c1cccc(-c2ccc([C@H]3[C@H](CO)N4CCCCN(S(C)(=O)=O)C[C@@H]34)cc2)c1,n
CC(C)N(C[C@H]1N[C@H](CO)[C@@H]1c1ccccc1)C(=O)CN1CCOCC1,n
O=C(Nc1ccccc1)N1CCCCN2[C@@H](CO)[C@H](c3ccc(C#Cc4cccnc4)cc3)[C@@H]2C1,-5.3
COc1ccc(NC(=O)N2CC(=O)N3[C@H](CO)[C@H](c4ccc(C#CCC5CCCC5)cc4)[C@H]3C2)cc1,n
O=C(Cc1ccccc1)N1CC(=O)N2[C@H](CO)[C@H](c3ccc(Br)cc3)[C@H]2C1,n
CN(C)CC(=O)N1C[C@@H]2[C@H](c3ccccc31)[C@H](CO)N2C(=O)c1ccccn1,n
C[C@@H]1CCCCO[C@@H](CN(C)S(=O)(=O)c2cn(C)cn2)[C@H](C)CN([C@H](C)CO)C(=O)c2cc(NC(=O)Nc3cccc4ccccc34)ccc2O1,n
CC(C)(O)C#Cc1ccc([C@@H]2[C@H]3CN(S(C)(=O)=O)CCCCN3[C@H]2CO)cc1,n
CCC(=O)N1CC(=O)N2[C@@H](CO)[C@H](c3ccc(C#Cc4cccc(OC)c4)cc3)[C@@H]2C1,-9.1
Cc1cccc(-c2ccc([C@@H]3[C@H]4CN(C(=O)c5cccnc5)CC(=O)N4[C@H]3CO)cc2)c1,-17.7
SMILES,IDE exosite FP
O=S(=O)(c1ccccc1F)N1CCCCN2[C@H](CO)[C@H](c3ccc(-c4cccnc4)cc3)[C@@H]2C1,n
O=C(c1ccccn1)N1CC(=O)N2[C@H](C1)[C@H](c1ccc(C#CCc3ccccc3)cc1)[C@@H]2CO,n
CO[C@@H]1CN(C)C(=O)c2cc(NC(=O)c3nc4ccccc4s3)ccc2OC[C@H](C)NC[C@H]1C,n
COc1cccc(NC(=O)C[C@@H]2CC[C@H]3[C@H](COc4ccc(NC(=O)C5CC5)cc4C(=O)N3C)O2)c1,n
CCCC#Cc1ccc([C@@H]2[C@@H](CO)N3C(=O)CN(C(=O)c4ccccc4)C[C@@H]23)cc1,n
Cc1ccccc1-c1ccc(C2[C@@H]3CN(C(=O)Nc4cccc(F)c4)C[C@H]2N3)cc1 (some centres not stated),-6.41
CN(C)C(=O)c1ccc(-c2ccc([C@H]3[C@H](CO)N4CCCCN(C(=O)C5CC5)C[C@@H]34)cc2)cc1,-5
COc1ccc(C(=O)Nc2ccc3c(c2)C(=O)N(C)[C@H]2CC[C@@H](CC(=O)NCC4CC4)O[C@@H]2CO3)cc1,n
